Sampled rows, rich in hits. Any-hit rate of the full collection: about 21%.
DT40 TDP1 CPT = growth inhibition of DT40 Tdp1-/-;hTDP1 cells with camptothecin (screen for TDP1 inhibitors); chicken DT40 Tdp1-/-;hTDP1 cells + 20 nM CPT, ATP luminescence, 48 h; Potency, µM (titrated, usually from 46.2 µM), for the others: top-dose activity change, negative = growth inhibition, most hits filed as inhibitors; 420,000 compounds, 12% hits; AID 686979; further: potency means the concentration at half of the fitted maximal effect; on the % scale 0 is the no-effect control and ±100 the full control effect; nearly all actives have a fitted effect of over 55% in size
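Chicken DT40 Tdp1-/- cells stably complemented with human TDP1 were seeded at 400 cells/well in medium containing 20 nM camptothecin, exposed to pin-transferred compounds, and grown at 37 °C for at least 48 hr. Viability was read as ATP luminescence.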
IL-1B inflam inh = inflammasome signaling inhibition, IL-1 beta readout; activity change, % at 57.5 µM; AID 743279; 360,000 compounds, 4.7% hits; THP-1 LPS/ATP IL-1B secretion, AlphaLISA, 16 h; stronger effect = lower value; in the data active means activity change below about -50%; inconclusive means mostly about -30% to -49%; further: on the % scale 0 is the no-effect control and ±100 the full control effect
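Secreted IL-1B measured by AlphaLISA bead assay after 16 h compound exposure of THP-1 cells; compounds (final up to 57.5 uM) added 1 h before LPS (250 ng/mL) and ATP (1.25 mM) stimulation; lower signal means less secretion.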
TDP1 cell noCPT = qHTS for Inhibitors of human tyrosyl-DNA phosphodiesterase 1 (TDP1): qHTS in cells in absence of CPT | DT40 Tdp1-/- hTDP1 cells, no CPT, ATP luminescence, 48 h | Potency, µM (doses to about 46.2 µM), inactives show at the highest dose activity change, negative = growth inhibition, hits mostly inhibitors | 420,000 compounds, 15% hits | AID 686978, 2013; further: potency means the concentration at half of the fitted maximal effect; on the % scale 0 is the no-effect control and ±100 the full control effect; nearly all actives have a fitted effect of over 55% in size
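Seeded 400 DT40-hTDP1 cells/well (vehicle DMSO, no 20 nM CPT); pinned compounds; ≥48 hr at 37 °C; CellTiter-Glo luminescence as viability measure.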
D3 antag = D3 dopamine receptor (human) antagonism. max response, negative = inhibition, %. 360,000 compounds, 2.5% hits. P35462. AID 652054. D3R cells, DiscoveRx beta-arrestin luminescence, antagonist mode; stronger effect = lower value; in the data active means max response below about -50%; inconclusive means no clear call, values can overlap the other calls; further: on the % scale 0 is the no-effect control and ±100 the full control effect
Target sequence (P35462 whole entry, looked up): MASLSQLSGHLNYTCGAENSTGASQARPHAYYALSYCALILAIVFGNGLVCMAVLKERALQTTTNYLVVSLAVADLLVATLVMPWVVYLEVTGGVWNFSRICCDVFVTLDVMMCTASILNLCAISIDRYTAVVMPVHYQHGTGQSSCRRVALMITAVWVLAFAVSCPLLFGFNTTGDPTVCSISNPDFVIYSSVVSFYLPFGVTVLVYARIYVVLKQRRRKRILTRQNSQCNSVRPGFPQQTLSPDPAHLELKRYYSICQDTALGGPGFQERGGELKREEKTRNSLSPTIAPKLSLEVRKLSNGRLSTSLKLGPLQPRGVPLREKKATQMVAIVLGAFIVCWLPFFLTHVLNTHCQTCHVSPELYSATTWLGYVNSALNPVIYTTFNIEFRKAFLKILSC
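Cells plated overnight at 1500 cells/well, then exposed to library compounds with dopamine controls for 90 minutes at 37 degrees C. DiscoveRx reagent added for 30–60 minutes at room temperature; luminescence read, quantitative HTS format.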
ClpP mod = qHTS Assay for Activators of ClpP; purified B. subtilis ClpP, FRET peptide cleavage, 20 min; Potency, µM (doses to about 57.5 µM), for the others: at the highest dose activity change, negative = active; 340,000 compounds, 1.9% hits; ATP-dependent Clp protease proteolytic subunit (Bacillus subtilis (strain 168)), P80244; AID 651965, 2013; active means well fitted falling curve with a large enough effect; inconclusive means small, poorly fitted or top-dose-only effect; inactive means no such curve, though single readings can be large or run the other way; further: potency means the concentration at half of the fitted maximal effect; the source files actives as falling curves though it sought activators and does not explain the sign; nearly all actives have a fitted effect of over 65% in size
Target sequence (P80244 whole entry, looked up): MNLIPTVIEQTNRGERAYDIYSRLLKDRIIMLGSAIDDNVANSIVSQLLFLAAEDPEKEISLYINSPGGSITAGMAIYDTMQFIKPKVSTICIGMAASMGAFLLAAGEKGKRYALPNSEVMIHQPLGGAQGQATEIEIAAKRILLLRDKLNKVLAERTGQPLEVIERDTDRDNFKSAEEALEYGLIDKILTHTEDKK
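Purified B. subtilis ClpP, 10 microg/mL final in Tris/HCl pH8 with KCl, BSA, glycerol and Tween-20, cleaved an Abz/nitrotyrosine-quenched decapeptide. Fluorescence (ex 320, em 430) was read at 0 and 20 min at room temperature. Delta was normalized to 5.8 microM ADEP and DMSO/no-enzyme controls.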
DRD3 agonist = agonists of human D3 dopamine receptor | D3R DiscoveRx beta-arrestin cells, luminescence, 90 min | max activation, % | 410,000 compounds, 0.58% hits; in the data active means max activation above about 30%; further: 0% is about no effect
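Agonist mode: compounds and dopamine controls were applied to plated cells for 90 min at 37 degrees C after an overnight attachment at 1500 cells/well. Luminescent read-out followed 30 - 60 minutes at room temperature with DiscoveRx detection reagent.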
* marks the source's active call; other numbers are inactive results; i = inactive; ? = inconclusive; . = no result shown; [ ] = dose if it differs, or a comment. Unless noted, the call rests on the fitted dose curve; in most records, active means well fitted inhibition curve with a large enough effect; inconclusive means small, poorly fitted or top-dose-only effect; inactive means flat fitted curve, though single readings scatter.

SMILES | DT40 TDP1 CPT | IL-1B inflam inh | TDP1 cell noCPT | D3 antag | ClpP mod | DRD3 agonist
CN(C)S(=O)(=O)c1ccc(N2CCCC2)c(C(=O)NNC(=O)c2ccc(Br)cc2)c1 | 3% | -10 | -8% | -1 | -3% | -12
CC(NC(=O)c1cccc(Cn2cc([N+](=O)[O-])cn2)c1)c1ccc(C(C)(C)C)cc1 (stereo not given) | ? | -21 | ? | -13 | 1% | -8
O=C(C[N+]1(CC(O)c2ccccc2)CCOCC1)c1ccccc1 (stereo not given) | 1% | . | -12% | . | -1% | .
COC(=O)C1=C(C)N(C(C)C)C(=O)C1(NC(=O)c1ccccc1OC)C(F)(F)F (stereo not given) | -22% | . | -23% | . | -1% | -5
COc1ccccc1Nc1nc(-c2ccc3c(c2)NC(=O)CO3)cs1 | 23µM* | ? | 18µM* | 12 | 1% | -2
NS(=O)(=O)c1ccc(N/N=C2/CCCCC2C2CCCCC2)c([N+](=O)[O-])c1 (stereo not given) | 21µM* | -112* | 10µM* | -11 | -1% | -4
CC1=CCC2C(=O)N(c3cccc(C(=O)Nc4ccccc4Cl)c3)C(=O)C2C1 (stereo not given) | -12% | 18 | -29% | 7 | 2% | 14
CCOc1ccc(OCCOC(=O)CN(C)S(=O)(=O)c2ccc(NC(C)=O)cc2)cc1 | -3% | -12 | 0% | 14 | -3% | 6
COc1ccc(NC(=O)c2c(C)noc2C)cc1S(=O)(=O)N1CCCCC1 | -11% | -8 | ? | -12 | -3% | -5
Cc1ccc(N(CC(=O)N2CCN(c3ccc(Cl)cc3)CC2)S(=O)(=O)c2c(C)noc2C)cc1 | ? | . | 23µM* | . | -8% | -3
Cc1ccccc1NC(=O)c1cc(-c2ccco2)nc2ccccc12 | -5% | . | ? | 6 | . | 29
COc1ccc(C(=O)c2c(C(F)(F)F)oc3c2C(=O)c2ccccc2C3=O)cc1OC | 2.3µM* | ? | 5.8µM* | 0 | -1% | -15
COc1ccc(NC(=O)CC2C(=O)N(c3ccccc3)C(=O)N2C2CCCCC2)cc1 (stereo not given) | 2% | . | -13% | . | -1% | 2
COc1ccccc1N1CCN(C(=O)c2ccc3c(c2)N(Cc2ccccc2)C(=O)c2ccccc2S3(=O)=O)CC1 | ? | . | 12µM* | . | -2% | 4
CCn1c(SC(C)C(=O)Nc2nccs2)nnc1-c1ccncc1 (stereo not given) | 1% | -5 | 0% | -13 | -19% | -4
CNC(=O)C1CCC(Cn2c(=O)c3sccc3n(CC(=O)N3CCC(C)CC3)c2=O)CC1 (stereo not given) | 2% | . | 1% | . | -3% | 4
CC(=O)c1cccc(CN2CCCC(C(=O)Nc3ccc(-c4ccco4)cc3)C2)c1 (stereo not given) | 15µM* | -18 | ? | -21 | 1% | -13
O=[N+]([O-])c1ccc(N/N=C/c2cccc(O)c2O)c(S(=O)(=O)N2CCOCC2)c1 | 10µM* | 27 | 13µM* | -64* | -1% | -8
CCCCn1c(-c2cccnc2)nc2cc3[nH]c(=O)c(C(C)C)nc3cc21 | 18µM* | 4 | 15µM* | 56 | 4% | 0
CCCCN(C1CCS(=O)(=O)C1)S(=O)(=O)c1ccc(OC)c(OC)c1 (stereo not given) | -6% | 6 | -2% | 25 | -1% | -3
CCc1ccc(NC(=O)CN2CCCN(Cc3cccc(Cl)c3)S2(=O)=O)cc1 | ? | . | -21% | . | 0% | -9
Cc1ccc(S(=O)(=O)N2CCC(c3nc(-c4cccs4)nc4ccccc34)CC2)cc1 | ? | . | ? | . | -13% | .
Cc1oc(-c2ccccc2Cl)nc1CSCC(=O)N1CCCC1 | ? | -21 | 13µM* | 25 | -2% | 3
N#Cc1ccc(C(=O)NC(=S)N2CCN(C=O)CC2)cc1 | -3% | 9 | -5% | 0 | . | 0
Cc1c(C(=O)N2CCOCC2)cc(C(C)(C)C)n1-c1ccccc1 | ? | -2 | 21µM* | 1 | . | -8
SMILES | DT40 TDP1 CPT | IL-1B inflam inh | TDP1 cell noCPT | D3 antag | ClpP mod | DRD3 agonist
COc1ccc(-c2nc3cc(C)ccc3cc2CN(C(=O)c2ccc(C)s2)C2CC2)cc1OC | -12%[9.04 µM] | . | 21µM* | . | . | .
CN(C)c1ccc(/C=C/c2ccc3cc(N(C)C)ccc3n2)cc1 | 13µM* | . | ? | . | -3% | .
O=C(O)C1=C(C2CCCCC2)C(=O)c2ccccc21 | -25% | -55* | -30% | 3 | -1% | -1
Cc1cc(OCC(=O)N2CCOCC2)cc2oc(=O)c3ccccc3c12 | 6% | -24 | -3% | 14 | 7.1µM* | -7
CCOc1cc(CNC(=O)Cn2c(-c3cccs3)cc3cc(F)ccc32)ccc1OC | ? | . | ? | . | 25µM* | 7
COc1ccc(-c2noc(CSc3nc(N)cc(=O)[nH]3)n2)cc1OC | ? | . | ? | . | -3% | -3
O=C(O)c1ccc(/C=C2\COc3ccccc3C2=O)cc1 | ? | -105* | 18µM* | -7 | . | -5
CN1/C(=C\C(=O)COC(=O)c2ccc(O)c(O)c2)C(C)(C)c2ccccc21 | 6.5µM* | 5 | 6.5µM* | 18 | . | 27
Cc1cc(-c2nnc(-c3cccc(Cl)c3)o2)no1 | -4% | 34 | -20% | 0 | . | -15
O=C(NC(Cc1ccccc1)C(=O)O)/C(=C/c1ccccc1)NC(=O)c1ccco1 (stereo not given) | -16% | 6 | -4% | 7 | . | -9
Cc1ccc(CCN2CC(C(=O)NCCCN3CCC(C)CC3)CC2=O)cc1 (stereo not given) | ? | -21 | ? | 0 | 1% | -12
Cc1ccc(NC(=O)CSc2nncc3ccccc23)cc1 | 5% | -20 | -12% | 10 | . | 6
Cc1cc(C)nc(/N=C(\N)N(Cc2ccccc2)Cc2ccccc2)n1 | ? | -72* | ? | 4 | . | 1
Cc1ccc(C)c(S(=O)(=O)N2CCCCC2CCNC(=O)C(=O)NCCc2ccco2)c1 (stereo not given) | ? | -21 | ? | 8 | -2% | -1
CCOc1ccc(/C=C/c2c([N+](=O)[O-])c(=O)n(C)c(=O)n2C)cc1 | 13% | -93* | ? | 9 | . | 3
CC(C)c1ccc(C(=O)Nc2ccc(-c3nc4ccccc4s3)c(Cl)c2)cc1 | 6.5µM* | . | 7.3µM* | . | ? | 27
COc1cc(Cl)c(C)cc1NC(=O)CSc1nc2c(c(=O)[nH]1)CCC2 | -28% | . | ? | . | 0% | 5
O=C(Nc1cccc(C(=O)Nc2ccc(Cl)cn2)c1)c1ccccc1 | ? | ? | -18% | 4 | -5% | -2

Compound activity from PubChem.
